Paper PMC5540273 (PLoS ONE, 2017)
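Also: KINOMEscan kinase panel screen.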

Each compound was assayed on NEK6. Settings: concentration: 1 μM, replicates: in singlicate; n = 1.
NS(=O)(=O)c1cccc(-c2ccc3ncc(N4CCOCC4)nc3c2)c1 [GSK1535721] was tested, and the “%Inh” value was 0%. CN1c2ccc(CNc3ccc(F)cc3)cc2-c2c(cnn2C)S1(=O)=O was tested, and the “%Inh” value was 0%. In the case of Cc1cn2c(=O)cc(N3CCOCC3)nc2n1Cc1cccc(Cl)c1Cl [GSK2334006], the “%Inh” value is reported as 18%. For CC(C)(C)n1cnc2c(N)ncnc21 [SKF-97359], the “%Inh” value was 0%. O=c1cc(N2CCOCC2)nc2n(Cc3cccc(F)c3)ccn12 [GSK2297430] was tested, and the “%Inh” value was 0%. With O=C(c1ccc(-c2cc(-c3c[nH]nc3-c3ccccn3)ccn2)cc1)N1CCOCC1 [GW812171] the “%Inh” value was 2%. In the case of COc1ccc(Nc2nccc(N3CCC(NC(=O)Nc4cccc(C(C)=O)c4)C3)n2)cc1 (centres unmarked) [GSK1379731], the “%Inh” value is reported as 0%. With Cc1ccc(NC(=O)c2ccnc(N3CCN(C)CC3)c2)cc1-c1ccc(C(=O)NCC2CC2)cc1 [GW775604] the “%Inh” value was 0%. Nc1nccc(-c2c(-c3ccc(F)cc3)ncn2C2CCN(CC(F)(F)F)CC2)n1 [SB-236560] was tested, and the “%Inh” value was 0%. For Cc1nnc(-c2ccc3ncc(-c4ccc(S(C)=O)cc4)n3c2)o1 (centres unmarked), the “%Inh” value was 12%. For CN(C1=C(c2ccccc2)C(=O)NC1=O)c1ccccc1 [SB-334860], the “%Inh” value was 15%. For CSc1ccc(-c2cc3ncnc(SCC(=O)O)c3s2)cc1, the “%Inh” value was 17%. With O=C1Cc2cc(Nc3nc(NCc4cccc(S(=O)(=O)C(F)(F)F)c4)ncc3C(F)(F)F)ccc2N1 the “%Inh” value was 14%. With Cc1ccc(C(=O)NCC(N)=O)cc1-n1c(C)cc(OCc2ccc(F)cc2F)c(Br)c1=O the “%Inh” value was 4%. With CN(C(=O)c1ccc(-c2cc(-c3c[nH]nc3-c3ccccn3)ccn2)cc1)C1CCOCC1 [GW810083] the “%Inh” value was 6%. In the case of c1ccc(-c2cc(-c3c[nH]nc3-c3ccccn3)ccn2)cc1 [GW576604], the “%Inh” value is reported as 0%. For COc1cc2c(cc1OC[C@@H](O)CO)ncc1c3ccc(C#N)cc3[nH]c21, the “%Inh” value was 0%. Cl.Cl.Cl.Fc1ccc(-c2ncn(C3CCNCC3)c2-c2ccnc(Nc3ccccc3)n2)cc1 [SB-238039] was tested, and the “%Inh” value was 0%. With CCCCCc1nc2c(N)ncnc2n1CCCCC [SKF-97255] the “%Inh” value was 2%. For Fc1ccc(-c2ncn(CCCN3CCOCC3)c2-c2cccnc2)cc1 [SB-211743], the “%Inh” value was 0%. In the case of Cc1cccc(Cn2ccn3c(=O)cc(N4CCOCC4)nc23)c1 [GSK2297542], the “%Inh” value is reported as 2%. Fc1ccc(-c2nn3c(OCC(F)(F)F)cccc3c2-c2ccncc2)cc1 [GW514784] was tested, and the “%Inh” value was 0%. COc1cc2c(cc1OCCN1CCN(C)CC1)ncc1c3ccc(C#N)cc3[nH]c21 was tested, and the “%Inh” value was 7%. COc1ccc(COc2cc(-n3cnc4ccccc43)sc2C(N)=O)cc1 [GSK1024304] was tested, and the “%Inh” value was 0%. In the case of O=C(NOCC1CC1)c1ccc(F)c(F)c1Nc1ccc(I)cc1Cl, the “%Inh” value is reported as 0%. With Cc1c2ccc(N(C)c3ccnc(Nc4cccc(S(N)(=O)=O)c4)n3)cc2nn1Cc1ccccc1.Cl.Cl [GW787226] the “%Inh” value was 0%. O=c1cc(N2CCOCC2)nc2n(Cc3cccc(C(F)(F)F)c3)ccn12 [GSK2297543] was tested, and the “%Inh” value was 0%. In the case of Cc1nnc(-c2ccc(C)c(-c3ccc(C(=O)Nc4ccc(NS(C)(=O)=O)cc4)cc3)c2)o1 [GW702865], the “%Inh” value is reported as 0%. In the case of O=C(NCCNc1ccnc(Nc2ccc(F)cc2)n1)c1cc2ccccc2s1 [GSK1379874], the “%Inh” value is reported as 0%. With Cc1nnc(-c2ccc3occ(-c4ccc(C(C)O)cc4)c3c2)o1 (centres unmarked) the “%Inh” value was 4%. CCn1cnc2c(N)ncnc21 [GW345098] was tested, and the “%Inh” value was 29%. With N#Cc1c(N2CCOCC2)sc(-c2ccn[nH]2)c1-c1ccc(Cl)cc1 the “%Inh” value was 17%. For Cl.Oc1cccc(Nc2ccnc3cc(-c4ccncc4)ccc23)c1 [GW494601], the “%Inh” value was 0%. O=C(NCCNc1ccnc(Nc2ccc(F)cc2)n1)Nc1ccccc1F [GSK1379880] was tested, and the “%Inh” value was 0%.

Each compound was assayed on NEK7. Settings: concentration: 1 μM, replicates: in singlicate; n = 1.
In the case of NS(=O)(=O)c1cccc(-c2ccc3ncc(N4CCOCC4)nc3c2)c1 [GSK1535721], the “%Inh” value is reported as 0%. In the case of CN1c2ccc(CNc3ccc(F)cc3)cc2-c2c(cnn2C)S1(=O)=O, the “%Inh” value is reported as 0%. For Cc1cn2c(=O)cc(N3CCOCC3)nc2n1Cc1cccc(Cl)c1Cl [GSK2334006], the “%Inh” value was 0%. With CC(C)(C)n1cnc2c(N)ncnc21 [SKF-97359] the “%Inh” value was 0%. For O=c1cc(N2CCOCC2)nc2n(Cc3cccc(F)c3)ccn12 [GSK2297430], the “%Inh” value was 0%. For O=C(c1ccc(-c2cc(-c3c[nH]nc3-c3ccccn3)ccn2)cc1)N1CCOCC1 [GW812171], the “%Inh” value was 0%. In the case of COc1ccc(Nc2nccc(N3CCC(NC(=O)Nc4cccc(C(C)=O)c4)C3)n2)cc1 (centres unmarked) [GSK1379731], the “%Inh” value is reported as 0%. For Cc1ccc(NC(=O)c2ccnc(N3CCN(C)CC3)c2)cc1-c1ccc(C(=O)NCC2CC2)cc1 [GW775604], the “%Inh” value was 0%. With Nc1nccc(-c2c(-c3ccc(F)cc3)ncn2C2CCN(CC(F)(F)F)CC2)n1 [SB-236560] the “%Inh” value was 0%. In the case of Cc1nnc(-c2ccc3ncc(-c4ccc(S(C)=O)cc4)n3c2)o1 (centres unmarked), the “%Inh” value is reported as 0%. CN(C1=C(c2ccccc2)C(=O)NC1=O)c1ccccc1 [SB-334860] was tested, and the “%Inh” value was 0%. With NCCNS(=O)(=O)c1ccc(-c2ccnc3[nH]ccc23)cc1 [GSK977617] the “%Inh” value was 0%. CSc1ccc(-c2cc3ncnc(SCC(=O)O)c3s2)cc1 was tested, and the “%Inh” value was 8%. For O=C1Cc2cc(Nc3nc(NCc4cccc(S(=O)(=O)C(F)(F)F)c4)ncc3C(F)(F)F)ccc2N1, the “%Inh” value was 0%. In the case of Cc1ccc(C(=O)NCC(N)=O)cc1-n1c(C)cc(OCc2ccc(F)cc2F)c(Br)c1=O, the “%Inh” value is reported as 12%. For CN(C(=O)c1ccc(-c2cc(-c3c[nH]nc3-c3ccccn3)ccn2)cc1)C1CCOCC1 [GW810083], the “%Inh” value was 6%. With c1ccc(-c2cc(-c3c[nH]nc3-c3ccccn3)ccn2)cc1 [GW576604] the “%Inh” value was 0%. In the case of COc1cc2c(cc1OC[C@@H](O)CO)ncc1c3ccc(C#N)cc3[nH]c21, the “%Inh” value is reported as 0%. In the case of CCCCCc1nc2c(N)ncnc2n1CCCCC [SKF-97255], the “%Inh” value is reported as 0%. In the case of Fc1ccc(-c2ncn(CCCN3CCOCC3)c2-c2cccnc2)cc1 [SB-211743], the “%Inh” value is reported as 0%. In the case of Cc1cccc(Cn2ccn3c(=O)cc(N4CCOCC4)nc23)c1 [GSK2297542], the “%Inh” value is reported as 0%. Fc1ccc(-c2nn3c(OCC(F)(F)F)cccc3c2-c2ccncc2)cc1 [GW514784] was tested, and the “%Inh” value was 0%. For COc1cc2c(cc1OCCN1CCN(C)CC1)ncc1c3ccc(C#N)cc3[nH]c21, the “%Inh” value was 0%. For COc1ccc(COc2cc(-n3cnc4ccccc43)sc2C(N)=O)cc1 [GSK1024304], the “%Inh” value was 0%. With O=C(NOCC1CC1)c1ccc(F)c(F)c1Nc1ccc(I)cc1Cl the “%Inh” value was 0%. In the case of Cc1c2ccc(N(C)c3ccnc(Nc4cccc(S(N)(=O)=O)c4)n3)cc2nn1Cc1ccccc1.Cl.Cl [GW787226], the “%Inh” value is reported as 0%. With O=c1cc(N2CCOCC2)nc2n(Cc3cccc(C(F)(F)F)c3)ccn12 [GSK2297543] the “%Inh” value was 0%. With Cc1nnc(-c2ccc(C)c(-c3ccc(C(=O)Nc4ccc(NS(C)(=O)=O)cc4)cc3)c2)o1 [GW702865] the “%Inh” value was 0%. O=C(NCCNc1ccnc(Nc2ccc(F)cc2)n1)c1cc2ccccc2s1 [GSK1379874] was tested, and the “%Inh” value was 0%. Cc1nnc(-c2ccc3occ(-c4ccc(C(C)O)cc4)c3c2)o1 (centres unmarked) was tested, and the “%Inh” value was 0%. In the case of CCn1cnc2c(N)ncnc21 [GW345098], the “%Inh” value is reported as 14%. With N#Cc1c(N2CCOCC2)sc(-c2ccn[nH]2)c1-c1ccc(Cl)cc1 the “%Inh” value was 0%. With Cl.Oc1cccc(Nc2ccnc3cc(-c4ccncc4)ccc23)c1 [GW494601] the “%Inh” value was 0%. O=C(NCCNc1ccnc(Nc2ccc(F)cc2)n1)Nc1ccccc1F [GSK1379880] was tested, and the “%Inh” value was 0%.
